From PubChem BioAssay AID1259415 (National Center for Advancing Translational Sciences (NCATS), 2018)
The campaign covered roughly 410,000 compounds. About 18,000 (4.4%) were called active. About 7% were inconclusive and are not listed. Cut-off read from the data, not from the text of the source: active = activity change below about -60%; inconclusive = no clear call, values can overlap the other calls; inactive = above about -39%. Shown is part of a subset that was picked to be rich in actives.

Assay: qHTS Assay for inhibitors of the human cytomegalovirus (HCMV)
Settings: HFF cells, HCMV-luciferase reporter, 72 h; at 57.5 µM; stronger effect = lower value
Source text: NCGC Assay Overview: Infection with human cytomegalovirus (HCMV) continues to pose significant threats for pregnant women and immunocompromised hosts. HCMV causes serious morbidity and mortality in transplant recipients, and congenital HCMV is the leading infectious cause of mental retardation and deafness in children. In the 1990s, the annual costs associated with the disease burden of congenital CMV were estimated at around $2 billion. A HCMV vaccine is not available yet and HCMV therapies result in intolerable side effects and emergence of drug resistant viruses. […] Towards this goal we have developed and characterized a luciferase HCMV reporter that was initially used in 96 well plates and then optimized to 1536-well plates for utilization in screening of the MLSMR collection, the NGCG diversity collection and the NCGC Pharmaceutical Collection of approved and investigational drugs.
NCGC Assay Protocol Summary:
This is a cell-based assay for HCMV inhibition in HFFs cells. The screening used 2 compound doses and the HCMV-luciferase at MOI of 1 PFU/cell. Cells were treated and infected with HCMV. At 72 h post infection cell lysates were collected and luciferase activity was determined using the Glomax-Multi + Detection System (Promega, Madison, WI). Data were normalized to the controls for basal activity (buffer only) and known HCMV inhibitors Salinmoycin.
1536-well assay protocol for the assay:
(1) Add 3 ul CMV/HFF cell culture. 1000 cells/well in DMEM nirmal media.
(2) Incubate 16 hr at 37C.
(3) Add 23 nl control compound, 10uM of Salinomycin.
(4) Add 23 nl compounds in DMSO solution.
(5) Add 3 ul CMV suspension. Final 1 puf/ul, Virus stock 2000pfu/ul
(6) Incubate 72 hrs at 37C.
(7) Add 4 ul OneGlo Luc Reagent.
(8) Incubate 5 min at room temperature.
% is set by controls: 0 for no effect and ±100 for the full control effect.

Row | SMILES | activity change, negative = inhibition
1 | CN1CCN(S(=O)(=O)c2ccc(N3CCN(c4ccccc4O)CC3)c([N+](=O)[O-])c2)CC1 | -9.97% (inactive)
2 | COc1ccc2[nH]c3c(c2c1)CCN(C(=O)CCC1CCCC1)C3c1ccc(F)cc1 (stereo not given) | -81.8% (active)
3 | CCOc1ccc(N(CC(=O)NCCc2ccc(OC)cc2)S(C)(=O)=O)cc1 | -24% (inactive)
4 | COc1ccc(-c2cc(=O)oc3cc(OC(C)C(=O)Nc4ccc(CN5CCOCC5)cc4)ccc23)cc1 (stereo not given) | -70.7% (active)
5 | CC(C)[C@H]1COCCS(=O)(=O)N1Cc1ccccc1-c1cccc2c1sc1ccccc12 | -19% (inactive)
6 | CCOC(=O)c1cc2c(=O)[nH]c(C(Cl)(Cl)Cl)nc2o1 | -14.4% (inactive)
7 | CCOC(=O)c1ccc(NC(=O)CCn2cnnn2)cc1 | 20.5% (inactive)
8 | Cc1ccc(-c2ccc(CCC(=O)O)n2-c2ccc(C(N)=O)cc2)cc1 | 15% (inactive)
9 | CC(=O)c1cccc(-c2cnc3c(NC=O)cc(-c4ccc(N5CCN(C)CC5)cc4)cn23)c1 | 19.8% (inactive)
10 | Cc1nc(CNS(=O)(=O)c2ccc(Oc3ccccc3)cc2)cs1 | -90.1% (active)
11 | CC(=NNC(N)=O)c1ccc(Cl)c(-n2cccc2)c1 | 25.6% (inactive)
12 | COc1ccc(Nc2cc(C)nc(-n3nc(C)cc3C)n2)cc1 | -84.3% (active)
13 | CC1(c2nnc(Cc3ccccc3)o2)CC(c2ccccc2F)=NO1 (stereo not given) | 4.15% (inactive)
14 | COc1ccc(N2C(=O)CS(=O)(=O)C23C(=O)N(Cc2ccc(C)cc2)c2ccccc23)cc1Cl (stereo not given) | -12.4% (inactive)
15 | CCOc1ccc(C2C3=C(CCCC3=O)N(CC(=O)O)C3=C2C(=O)CCC3)cc1 | -23.6% (inactive)
16 | Cc1ccccc1C(=O)N(Cc1ccc(N(C)C)cc1)CC1CCCO1 (stereo not given) | -18.1% (inactive)
17 | C[C@@H]1CC[C@@]2(OC1)O[C@H]1C[C@H]3[C@@H]4CC=C5C[C@@H](O)[C@H](O)C[C@]5(C)C4CC[C@]3(C)[C@H]1[C@@H]2C (stereo not given in full) | -70.9% (active)
18 | COc1cccc(CNCc2c(C(=O)O)n(Cc3ccc(C)cc3)c3cc(C)ccc23)c1OC | 3.78% (inactive)
19 | Cc1cccc(N=Nc2c(O)[nH]c3ccc(F)cc23)c1 | 101% (inactive)
20 | O=C(C1CCN(S(=O)(=O)c2cccs2)CC1)N1CCCCCC1 | -4.69% (inactive)
21 | CC(Sc1nnc(COc2ccccc2)n1-c1ccccc1)C(=O)O (stereo not given) | -4.35% (inactive)
22 | CCc1nc(C)cn1S(=O)(=O)c1cc([N+](=O)[O-])ccc1Cl | -98.5% (active)
23 | CC(C)c1nc(CNC(=O)CC2C(=O)NCCN2Cc2cccc(F)c2F)cs1 (stereo not given) | 12.4% (inactive)

Row | SMILES | activity change, negative = inhibition
24 | Cc1ccc(NC(=O)c2oc3ccc(S(=O)(=O)N4CCCCC4)cc3c2C)cc1Cl | -4.09% (inactive)
25 | O=C(CCC(=O)N1CC2CCCN2c2ccccc21)NCc1ccccc1Cl (stereo not given) | -6.89% (inactive)
26 | CCCCn1cc(S(=O)(=O)c2ccc(OCC)cc2)c(=O)c2cc(OC)c(OC)cc21 | 44.7% (inactive)
27 | CCOC(=O)c1cc2cc(-c3c(C(=O)OCC)oc4cc(O)cc(O)c4c3=O)ccc2o1 | -2.73% (inactive)
28 | CCc1cc2c(cc(C(=O)OC)n2Cc2nc(-c3ccc(C)cc3)oc2C)s1 | 4.7% (inactive)
29 | O=C(Cc1ccccc1)Nc1sc2c(c1C(=O)Nc1ccc(Br)cc1)CCC2 | 5.03% (inactive)
30 | CCOc1ccc(-c2nonc2NC(=O)c2oc3ccc(C)cc3c2C)cc1OCC | 5.37% (inactive)
31 | COC(=O)c1ccc(OC)c(Cn2c(=O)n(Cc3ccccc3)c(=O)c3c2c2cc(OC)ccc2n3C)c1 | 7.51% (inactive)
32 | O=c1nc(N/N=C/c2ccco2)cn[nH]1 | -3.52% (inactive)
33 | CC1(C(=O)Nc2cccnc2)Cc2c(-c3ccccc3)ccnc2O1 (stereo not given) | -18.2% (inactive)
34 | COc1cc(NC(=O)Cn2nc(-c3ccc(C)c(C)c3)ccc2=O)cc(OC)c1 | 10.3% (inactive)
35 | CC(C)NC(=O)c1nnc2n1CCN(C(=O)C1(c3ccc(Cl)cc3)CCCC1)C2 | -2.1% (inactive)
36 | COc1cnc(-c2ccccn2)nc1Oc1ccc(C(C)(C)C)cc1 | -82.7% (active)
37 | CN(CCc1ccccc1)c1ccc([N+](=O)[O-])cn1 | 12.9% (inactive)
38 | COc1cc(OC)cc(C(=O)Nc2cc3nn(-c4ccccc4)nc3cc2Cl)c1 | 99.1% (inactive)
39 | CCOc1ccc(CNC(=O)c2cccc(Nc3nc4ccccc4n4nnnc34)c2)cc1OC | -17.1% (inactive)
40 | CC1CCCCC1NC(=O)/C(C#N)=C/C=C/c1ccccc1[N+](=O)[O-] (stereo not given) | -109% (active)
41 | COc1ccc(Cl)cc1NC(=O)Cn1nc(-c2ccc(C)cc2)n(C)c1=S | 3.99% (inactive)
42 | Nc1c(C(=O)OCC(=O)Nc2ccc(OC(F)F)cc2)[nH]c(=O)[nH]c1=O | -34.6% (inactive)
43 | COc1ccccc1CNS(=O)(=O)c1cc(Br)cc2c1N(C(C)=O)C(C)C2 (stereo not given) | -27.7% (inactive)
44 | CCn1c(CN2C(=O)CSc3ccccc32)n[nH]c1=S | -8.44% (inactive)
45 | CCOc1ccc(OCC)c(Nc2nc3ccccc3n3nnnc23)c1 | -1.18% (inactive)
